# Experimental data from PubChem BioAssay.
# Calls of active or inactive are those of the source.
# What was measured:
# [1] = anti-His antibody binders, primary screen, artefact control for SMM control protein annotation, biochemical, small-molecule microarray, 635 nm fluorescence (AID 1128); conditions: anti-His Alexa647 antibody binding, higher = more signal;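 note: score merges feature fluorescence with signal-to-noise for each printed compound spot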
# [2] = system: Human papillomavirus type 1a E7 protein (residues 1-88); test: HPV1a E7 small-molecule binders, primary screen, biochemical, small-molecule microarray, residues 1-88, 635 nm (AID 1129); conditions: small-molecule microarray binding, fluorescence 635 nm; higher = more signal
# [3] = molecular target: Focal adhesion kinase 1 (Homo sapiens) (UniProt Q05397); test: small-molecule microarray binders of FAK, primary screen, biochemical, 635/667 nm fluorescence, BSA, DTT (AID 1130); conditions: PTK2 binding, 635 nm fluorescence, higher = more signal;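 note: composite of spot emission at 667 nm and signal to noise over triplicate slides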
# Sequence of Focal adhesion kinase 1 (Homo sapiens) (Q05397 whole entry, looked up): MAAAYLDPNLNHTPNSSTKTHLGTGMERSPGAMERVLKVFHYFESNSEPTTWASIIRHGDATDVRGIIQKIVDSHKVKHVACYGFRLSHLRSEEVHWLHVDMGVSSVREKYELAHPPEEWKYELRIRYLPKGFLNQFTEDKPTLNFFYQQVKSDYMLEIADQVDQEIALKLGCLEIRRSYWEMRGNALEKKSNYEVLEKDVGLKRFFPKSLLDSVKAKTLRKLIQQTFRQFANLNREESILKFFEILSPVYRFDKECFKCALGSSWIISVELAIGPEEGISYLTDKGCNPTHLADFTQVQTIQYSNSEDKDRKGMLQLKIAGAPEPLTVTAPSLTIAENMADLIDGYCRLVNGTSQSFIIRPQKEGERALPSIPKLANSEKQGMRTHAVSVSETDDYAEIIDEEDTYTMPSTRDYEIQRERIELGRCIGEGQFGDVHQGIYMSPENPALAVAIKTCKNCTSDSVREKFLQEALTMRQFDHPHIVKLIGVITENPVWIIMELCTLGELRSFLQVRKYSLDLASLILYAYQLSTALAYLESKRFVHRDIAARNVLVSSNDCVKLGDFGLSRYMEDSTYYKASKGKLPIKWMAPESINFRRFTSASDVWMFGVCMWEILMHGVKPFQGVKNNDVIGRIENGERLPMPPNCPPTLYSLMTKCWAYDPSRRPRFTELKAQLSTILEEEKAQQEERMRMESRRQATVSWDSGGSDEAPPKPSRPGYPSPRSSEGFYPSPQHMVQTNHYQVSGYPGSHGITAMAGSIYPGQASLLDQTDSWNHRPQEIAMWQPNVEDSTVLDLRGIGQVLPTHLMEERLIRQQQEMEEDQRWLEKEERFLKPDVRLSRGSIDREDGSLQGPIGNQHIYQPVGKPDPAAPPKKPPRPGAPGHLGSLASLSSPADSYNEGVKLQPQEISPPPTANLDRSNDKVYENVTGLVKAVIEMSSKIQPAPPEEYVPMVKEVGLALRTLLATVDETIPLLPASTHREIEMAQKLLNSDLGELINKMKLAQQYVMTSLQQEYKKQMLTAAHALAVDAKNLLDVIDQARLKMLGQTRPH
# [4] = system: Fibrinogen (Alexa647-labelled); test: fibrinogen binders on compound microarrays, profiling panel, artefact control for SMM control-protein annotation, biochemical, small-molecule microarray, 635/667 nm fluorescence (AID 1131); conditions: fibrinogen-A647 binding fluorescence, higher = more signal;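 note: z-score merges 667 nm fluorescence with per-spot signal-to-noise over triplicate slides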
# [5] = molecular target: Follistatin (Homo sapiens) (UniProt P19883); test: follistatin binders on small-molecule microarrays, primary screen, biochemical, small-molecule microarray, 635/667 nm fluorescence (AID 1132); conditions: FST binding, 635 nm fluorescence, higher = more signal
# Sequence of Follistatin (Homo sapiens) (P19883 whole entry, looked up): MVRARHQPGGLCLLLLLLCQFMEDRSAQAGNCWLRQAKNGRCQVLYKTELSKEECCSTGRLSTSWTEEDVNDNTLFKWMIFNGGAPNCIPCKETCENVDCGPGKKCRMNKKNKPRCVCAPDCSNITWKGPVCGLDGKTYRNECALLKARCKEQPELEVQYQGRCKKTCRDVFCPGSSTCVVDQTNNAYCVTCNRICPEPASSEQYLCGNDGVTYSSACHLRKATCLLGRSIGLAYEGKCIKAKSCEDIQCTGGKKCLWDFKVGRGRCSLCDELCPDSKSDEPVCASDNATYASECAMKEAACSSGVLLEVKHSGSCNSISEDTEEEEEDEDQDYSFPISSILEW
# [6] = molecular target: Fibroblast growth factor 2 (Homo sapiens) (UniProt P09038); test: FGF2 binders on small-molecule microarrays, primary screen, biochemical, small-molecule microarray, 635/667 nm fluorescence (AID 1133); conditions: small-molecule microarray binding, FGF2, fluorescence 635/667; higher = more signal
# Sequence of Fibroblast growth factor 2 (Homo sapiens) (P09038 whole entry, looked up): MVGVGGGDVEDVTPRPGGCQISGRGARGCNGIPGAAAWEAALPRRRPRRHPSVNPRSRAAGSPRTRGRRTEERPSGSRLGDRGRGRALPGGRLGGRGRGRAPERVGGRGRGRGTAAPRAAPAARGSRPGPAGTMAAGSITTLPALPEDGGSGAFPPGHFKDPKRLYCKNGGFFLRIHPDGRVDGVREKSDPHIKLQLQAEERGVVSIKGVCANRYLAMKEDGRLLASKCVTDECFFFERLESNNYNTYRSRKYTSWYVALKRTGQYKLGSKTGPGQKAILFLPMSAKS
# [7] = mitochondrial membrane potential change in A549 cells, profiling panel, cell-based, JC-1 fluorescence, basal, 24 h, 100 nL (AID 1138); conditions: higher = more signal;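 note: A549 lung adenocarcinoma cells under basal conditions with no added stimulus; test concentration not given here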
# Lefty1 = Lefty1 binders on small-molecule microarrays, primary screen, biochemical, small-molecule microarray, 635/667 nm fluorescence (AID 1139); conditions: small-molecule microarray binding, fluorescence 635/667; higher = more signal
# [8] = system: wheat germ agglutinin (Triticum aestivum), Alexa647-labelled; test: wheat germ agglutinin binders on compound microarrays, profiling panel, artefact control for SMM control-protein annotation, biochemical, small-molecule microarray, 635/667 nm fluorescence (AID 1140); conditions: WGA-A647 binding, 635 nm fluorescence, higher = more signal;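 note: score merges 667 nm feature emission with signal to noise over triplicate slides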
# [9] = molecular target: Luciferin 4-monooxygenase (Photinus pyralis) (UniProt P08659); test: firefly luciferase enzyme inhibitors, primary screen, biochemical, luminescence, purified enzyme, 2006 set (AID 1141); conditions: SteadyGlo luminescence, 30 min, higher = more signal, called active from +8 up or from −8 down;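 note: cell-free assay with purified firefly luciferase at 100 ng per well in PBS; test concentration not given here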
# Sequence of Luciferin 4-monooxygenase (Photinus pyralis) (P08659 whole entry, looked up): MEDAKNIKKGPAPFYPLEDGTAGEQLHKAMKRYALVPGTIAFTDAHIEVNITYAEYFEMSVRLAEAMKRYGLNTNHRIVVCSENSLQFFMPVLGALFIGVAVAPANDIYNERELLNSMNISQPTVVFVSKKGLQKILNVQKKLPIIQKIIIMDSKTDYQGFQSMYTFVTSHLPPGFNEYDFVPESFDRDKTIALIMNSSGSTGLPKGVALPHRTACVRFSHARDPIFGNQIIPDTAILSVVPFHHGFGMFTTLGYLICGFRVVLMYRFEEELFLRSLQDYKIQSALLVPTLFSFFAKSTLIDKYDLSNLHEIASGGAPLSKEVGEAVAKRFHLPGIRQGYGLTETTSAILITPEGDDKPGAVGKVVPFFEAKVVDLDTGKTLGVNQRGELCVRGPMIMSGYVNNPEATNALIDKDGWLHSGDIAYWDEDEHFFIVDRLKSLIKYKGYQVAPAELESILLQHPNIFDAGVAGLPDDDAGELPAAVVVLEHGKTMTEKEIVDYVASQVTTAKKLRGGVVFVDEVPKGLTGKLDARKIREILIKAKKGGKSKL
structure (smiles),measurement,setting,value
Cc1ccc(S(=O)(=O)N2CC(C(=O)O)=CCC2c2ccccc2)cc1 (stereo not given),composite z-score,[1],-0.67
same,composite z-score,[2],-0.2
same,composite z-score,[3],0.223
same,composite z-score,[4],-0.275
same,composite z-score,[5],-1.22
same,composite z-score,[6],-1.14
same,z-score,[7],-1.33
same,composite z-score,Lefty1,-0.946
same,composite z-score,[8],0.0972
same,z-score,[9],1.52 (inactive)
Cc1ccc(N2C(=O)c3ccccc3[C@@H](C(=O)NCC(C)C)[C@@H]2c2ccc(CO)cc2)nc1,composite z-score,[1],0.0133
same,composite z-score,[2],-0.871
same,composite z-score,[3],-0.451
same,composite z-score,[4],-0.877
same,composite z-score,[5],-0.186
same,composite z-score,[6],-0.246
same,z-score,[7],0.738
same,composite z-score,Lefty1,-0.609
same,composite z-score,[8],-0.674
same,z-score,[9],-0.663 (inactive)
COc1ccc([Si](C)(C)[C@H]2[C@H](CC(=O)N(CCO)Cc3ccccc3)O[C@@]3(C(=O)N(Cc4cccc(N5C(=O)c6cccc7cccc5c67)c4)c4ccccc43)[C@@H]2C)cc1,composite z-score,[1],1.07
same,composite z-score,[2],1.09
same,composite z-score,[3],0.324
same,composite z-score,[4],0.281
same,composite z-score,[5],0.76
same,composite z-score,[6],1.27
same,z-score,[7],-0.203
same,composite z-score,Lefty1,0.834
same,composite z-score,[8],0.862
same,z-score,[9],-1.19 (inactive)
CC1CC/C=C\[C@H]2OC34C=CCN(Cn5nnc6ccccc65)C(=O)[C@H]3N(CCCO)C(=O)[C@@H]4C2C(=O)O1 (stereo not given in full),composite z-score,[1],0.239
same,composite z-score,[2],-0.326
same,composite z-score,[3],-0.47
same,composite z-score,[4],-1.15
same,composite z-score,[5],-0.693
same,composite z-score,[6],-1.03
same,z-score,[7],-0.198
same,composite z-score,Lefty1,-0.146
same,composite z-score,[8],-1.09
same,z-score,[9],0.885 (inactive)
CCCNC(=O)[C@@]1(c2ccc([N+](=O)[O-])cc2)CC(=O)N(CC23CC4CC(CC(C4)C2)C3)[C@@H]1c1ccc(CO)cc1I,composite z-score,[1],1.02
same,composite z-score,[2],1.08
same,composite z-score,[3],1.19
same,composite z-score,[4],-0.0329
same,composite z-score,[5],0.541
same,composite z-score,[6],0.753
same,z-score,[7],1.04
same,composite z-score,Lefty1,-0.462
same,composite z-score,[8],0.519
same,z-score,[9],-0.1 (inactive)
O=C1OCC=C[C@H]2OC34C=CCN(Cc5ccccc5)C(=O)[C@H]3N(CCCO)C(=O)[C@@H]4[C@@H]12 (stereo not given in full),composite z-score,[1],2.26
same,composite z-score,[2],0.374
same,composite z-score,[3],1.14
same,composite z-score,[4],-0.827
same,composite z-score,[5],0.397
same,composite z-score,[6],-0.56
same,z-score,[7],-0.63
same,composite z-score,Lefty1,1.12
same,composite z-score,[8],-0.0711
same,z-score,[9],-0.241 (inactive)
CO[C@H]1O[C@H](CO)[C@@H](OC(=O)Nc2ccc3c(c2)OCO3)[C@H](OC(=O)Nc2ccc3c(c2)OCO3)[C@H]1OC(=O)Nc1ccc2c(c1)OCO2,composite z-score,[1],2.47
same,composite z-score,[2],1.22
same,composite z-score,[3],0.0847
same,composite z-score,[4],0.86
same,composite z-score,[5],1.23
same,composite z-score,[6],0.506
same,z-score,[7],-0.641
same,composite z-score,Lefty1,0.683
same,composite z-score,[8],1.02
same,z-score,[9],-5.43 (inactive)
CC(C)(C)OC(=O)CC[C@]1(C(=O)NCC(O)CO)N=C(c2ccc(OCCCO)cc2)O[C@H]1c1ccccc1CN=[N+]=[N-] (stereo not given in full),composite z-score,[1],2.31
same,composite z-score,[2],0.705
same,composite z-score,[3],-0.0371
same,composite z-score,[4],1.03
same,composite z-score,[5],0.662
same,composite z-score,[6],0.703
same,z-score,[7],-0.101
same,composite z-score,Lefty1,-0.637
same,composite z-score,[8],0.959
same,z-score,[9],-0.718 (inactive)
COCCOC(=O)N1C(=O)[C@@]2(c3cc(C#CCC(C(=O)OC)C(=O)OC)ccc31)[C@H](c1ccccc1OCCO)N1[C@H](c3ccccc3)[C@H](c3ccccc3)OC(=O)[C@H]1[C@@H]2C(=O)Nc1nc2ccccc2s1,composite z-score,[1],2.04
same,composite z-score,[2],0.946
same,composite z-score,[3],0.767
same,composite z-score,[4],0.945
same,composite z-score,[5],1.16
same,composite z-score,[6],1.58
same,z-score,[7],-1.64
same,composite z-score,Lefty1,1.55
same,composite z-score,[8],0.577
same,z-score,[9],-2.57 (inactive)
NC(=O)NCC#Cc1ccc2c(c1)[C@]1(C(=O)N2)[C@H](c2ccc(O)cc2)N2[C@H](c3ccccc3)[C@H](c3ccccc3)OC(=O)[C@H]2[C@@H]1C(=O)N1CCN(c2ncccn2)CC1,composite z-score,[1],1.05
same,composite z-score,[2],0.855
same,composite z-score,[3],-0.75
same,composite z-score,[4],0.486
same,composite z-score,[5],0.743
same,composite z-score,[6],-0.0346
same,z-score,[7],-1.1
same,composite z-score,Lefty1,-0.112
same,composite z-score,[8],0.297
same,z-score,[9],-1.43 (inactive)
C[C@H]1C2[C@H](Cc3ccccc3)NC(=O)[C@]23C(=O)N[C@H](Cc2ccccc2)C(=O)N[C@H](Cc2ccccc2)C(=O)NC/C=C/CCC/C=C/C3[C@@H]2O[C@]12C (stereo not given in full),composite z-score,[1],0.896
same,composite z-score,[2],1.18
same,composite z-score,[3],0.0256
same,composite z-score,[4],0.304
same,composite z-score,[5],1.08
same,composite z-score,[6],0.519
same,z-score,[7],-0.256
same,composite z-score,Lefty1,1.56
same,composite z-score,[8],0.756
same,z-score,[9],-3.27 (inactive)
COc1ccccc1CN1C(=O)c2ccccc2[C@](Cc2ccccc2I)(C(=O)NCc2ccccc2)[C@@H]1c1ccc(CO)cc1,composite z-score,[1],-0.0448
same,composite z-score,[2],0.406
same,composite z-score,[3],-0.2
same,composite z-score,[4],0.414
same,composite z-score,[5],-0.526
same,composite z-score,[6],-0.243
same,z-score,[7],0.109
same,composite z-score,Lefty1,-0.88
same,composite z-score,[8],0.687
same,z-score,[9],0.0375 (inactive)
CN(C)CCCC[C@@H]1NC(=O)[C@@H]2C[C@H](C(=O)NCCCCCCN)[C@H](c3ccc(O)cc3)N2C1=O,composite z-score,[1],0.297
same,composite z-score,[2],1.19
same,composite z-score,[3],1.55
same,composite z-score,[4],0.763
same,composite z-score,[5],1.35
same,composite z-score,[6],0.787
same,z-score,[7],-0.729
same,composite z-score,Lefty1,0.829
same,composite z-score,[8],0.998
same,z-score,[9],0.37 (inactive)
C=CCOC(=O)[C@H]1[C@@H]2C(=O)O[C@@H](c3ccccc3)[C@@H](c3ccccc3)N2[C@@H](c2ccc(OCCOC(=O)[C@@H]3C[C@@H]4C(=O)NCC(=O)N4[C@@H]3c3ccc(O)cc3)cc2)[C@]12C(=O)Nc1ccc(I)cc12,composite z-score,[1],1.59
same,composite z-score,[2],1.22
same,composite z-score,[3],2.17
same,composite z-score,[4],0.597
same,composite z-score,[5],1.41
same,composite z-score,[6],1.65
same,z-score,[7],-1.17
same,composite z-score,Lefty1,1.24
same,composite z-score,[8],0.763
same,z-score,[9],-0.978 (inactive)
